# Measured values: PubChem BioAssay (EPA / NIEHS)
# Inconclusive results are not listed. The source made the active and inactive calls. Rule for the calls, unless noted: active = hit-call score of the fitted dose curve at least 0.9, where 1 is the maximum; inconclusive = response in the unintended direction; inactive = score below 0.9.
# Legend:
# [1] = system: SRY-box transcription factor 17 (SOX17) Protein Expression, Deisenroth Lab, SOX17 (gene 64321); assay: CCTE_Deisenroth_DEVTOX-GLR_Pluri_SOX17: CCTE's DevTox GLR-Pluri Assay Evaluation of SRY-box transcription factor 17 (SOX17) Protein Expression, Deisenroth Lab (AID 2284427)
# Method in brief: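 Readout: percent SOX17+ cells (SOX17+ count/cell count) by high-content imaging of an inducible fluorescent reporter, corrected for 0.2% DMSO solvent control. RUES2-GLR cells, 48 h differentiation, dosed twice at 24 h intervals, 1 nM - 200 uM.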
# [2] = system: SRY-box transcription factor 2 (SOX2) Protein Expression, Deisenroth Lab, SOX2 (gene 6657); assay: CCTE_Deisenroth_DEVTOX-GLR_Pluri_SOX2: CCTE's DevTox GLR-Pluri Assay Evaluation of SRY-box transcription factor 2 (SOX2) Protein Expression, Deisenroth Lab (AID 2284428; active = hit-call score of the fitted dose curve at least 0.9, where 1 is the maximum; inactive = score below 0.9)
# Procedure: CCTE_Deisenroth_DEVTOX-GLR_Pluri assay is a cell-based, multiplex-readout assay that uses RUES2-GLR, a human pluripotent cell line, with measurements taken at 48 hours after chemical dosing in a 384-well microplateCCTE_Deisenroth_DEVTOX-GLR_Pluri_SOX2 is 1 of 4 assay components calculated from the CCTE_Deisenroth_DEVTOX-GLR_Pluri assay and it measures an the percentage of cells in an pluripotent state. Using a type of inducible fluorescent protein reporter, gain-of-signal activity can be used to understand changes in gene expression with fluorescent microscopy. The percentage of SOX2+ cells are determined by calculating the number of SOX2+ cells divided by the cell count. To generalize the intended target to other relatable targets, this assay component is annotated to the transcription factor intended target family, where the subfamily is SRY-related HMG-box.Data from the assay component CCTE_Deisenroth_DEVTOX-GLR_Pluri_SOX2 was analyzed as 1 assay endpoint. The endpoint is the percent change in the SOX2+ cell population relative to the 0.2% DMSO control in the CCTE_Deisenroth_DEVTOX-GLR_Pluri assay. Furthermore, this assay endpoint can be referred to as a primary readout, because this assay has produced multiple assay endpoints where this one serves as a measure of […].
# All assay protocols are aligned to the DevTox GLR-Endo assay workflow. […]
# [3] = system: Brachyury (BRA) Protein Expression, Deisenroth Lab, TBXT (gene 6862); assay: CCTE_Deisenroth_DEVTOX-GLR_Pluri_BRA: CCTE's DevTox GLR-Pluri Assay Evaluation of Brachyury (BRA) Protein Expression, Deisenroth Lab (AID 2284429)
# Method in brief: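 Percent BRA+ cells (BRA+ count over total cells) by high-content imaging of fixed RUES2-GLR cultures, corrected by 0.2% DMSO control. Cells received two doses over 48-hour differentiation, 1 nM–200 uM, n=4 experiments.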
# [4] = CCTE_Deisenroth_DEVTOX-GLR_Pluri_CellCount: Viability Assessment in CCTE's DevTox GLR-Pluri Assay Evaluation of Total Cell Counts, Deisenroth Lab (AID 2284430; active = hit-call score of the fitted dose curve at least 0.9, where 1 is the maximum; inactive = score below 0.9)
# Method in brief: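 Cytotoxicity readout: fluorescent nuclei counts by high-content imaging, expressed as percent change relative to 0.2% DMSO. Human RUES2-GLR pluripotent line differentiated 48 h, dosed twice at 24-h intervals across 1 nM - 200 uM (10 points).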
compound,measurement,setting,value
NC(=O)c1ccc(N)nc1,outcome,[1],inactive
same,AC50,[2],38.1 µM (active)
same,AC50,[3],100 µM (active)
same,outcome,[4],inactive
